Source: PubChem BioAssay (Tox21)
The source made the active and inactive calls. A call without a number means that no potency is given here. The call rests on the fitted dose curve; in most records, active means well fitted curve in the direction sought with a large enough effect in the signal ratio in the repeat runs (not every such curve was filed as active); inconclusive means weak or mixed curves, or effect the other way; inactive means no such curve, though single readings can be large or run the other way; the % refers to the signal ratio.
Potency means the concentration at half of the fitted maximal effect.

What follows are molecules tested against Estrogen receptor (Homo sapiens) (UniProt P03372) (assay: qHTS assay to identify small molecule antagonists of the estrogen receptor alpha (ER-alpha) signaling pathway (AID 743069)). Settings: HEK293 ER-alpha-UAS-bla, beta-lactamase ratio, antagonist mode; series mostly up to 69.4 µM.
Sequence of Estrogen receptor (Homo sapiens) (P03372 whole entry, looked up): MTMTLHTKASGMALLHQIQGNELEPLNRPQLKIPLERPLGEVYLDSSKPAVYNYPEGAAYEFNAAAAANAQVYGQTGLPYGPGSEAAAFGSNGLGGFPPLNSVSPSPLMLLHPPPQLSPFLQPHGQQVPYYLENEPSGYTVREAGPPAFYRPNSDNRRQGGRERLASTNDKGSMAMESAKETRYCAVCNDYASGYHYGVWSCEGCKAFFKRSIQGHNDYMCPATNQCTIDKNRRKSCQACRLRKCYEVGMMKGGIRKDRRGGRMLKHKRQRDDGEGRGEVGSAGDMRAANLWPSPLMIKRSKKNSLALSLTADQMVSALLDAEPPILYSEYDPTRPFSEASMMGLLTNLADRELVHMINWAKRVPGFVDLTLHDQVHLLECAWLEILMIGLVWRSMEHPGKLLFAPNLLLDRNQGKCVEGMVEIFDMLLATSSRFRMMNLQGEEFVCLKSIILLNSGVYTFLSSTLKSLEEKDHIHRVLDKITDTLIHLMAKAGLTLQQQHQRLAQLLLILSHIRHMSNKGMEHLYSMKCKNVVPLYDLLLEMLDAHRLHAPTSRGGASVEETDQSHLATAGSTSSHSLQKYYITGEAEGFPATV
From the text: National Center for Advancing Translational Sciences [NCATS]
NIH Chemical Genomics Center [NCGC]
U.S. Environmental Protection Agency [EPA]
National Institutes of Environmental Health Sciences [NIEHS]
National Toxicology Program [NTP]
U.S. Food and Drug Administration [FDA]
Estrogen receptor (ER), a nuclear hormone receptor, plays an important role in development, metabolic homeostasis and reproduction. Two subtypes of ER, ER-alpha and ER-beta have similar expression patterns with some uniqueness in both types. Endocrine disrupting chemicals (EDCs) and their interactions with steroid hormone receptors like ER causes disruption of normal endocrine function. To identify the compounds that inhibit ER signaling, an ER-alpha-UAS-bla GripTiteTM cell line (Invitrogen, Carlsbad, CA, USA) containing a beta-lactamase reporter gene under the control of an Upstream Activator Sequence (UAS) stably integrated into HEK293 cells was used to screen the Tox21 10K compound library.
Tox21 Assay Protocol Summary:
ER-alpha-bla cells were cultured in assay medium containing 2% charcoal stripped FBS overnight in the culture flasks before the assay was performed. The cells were dispensed at 5,000 cells/5 uL of assay medium per well into black wall/clear-bottom 1536-well plates using a Multidrop Combi (ThermoFisher Scientific, Waltham, MA) dispenser. After the assay plates were incubated at a 37C and 5% CO2 for 4 hr, 23 nL of compounds dissolved in DMSO, positive controls or DMSO only was transferred to the assay plate by a Pintool station (Kalypsys, San Diego, CA), followed by addition of 1 uL of 17beta-estradiol in assay medium using a Flying Reagent Dispenser (Aurora Discovery, San Diego, CA). The plates were incubated at 37C and 5% CO2 for 18 hr. Then 1 uL of LiveBLAzerTM B/G FRET substrate was added using a Flying Reagent Dispenser, the plates were incubated at room temperature for 2 hours, and fluorescence intensity was measured by an Envision plate reader (PerkinElmer, Shelton, CT).
In the case of `CC(C)(C)C(O)/C(=C\c1ccc(Cl)cc1Cl)n1cncn1` (stereo not given), the Potency is reported as 59.3 µM [inhibitor] (active).
In the case of `Cc1ccc(OP(=O)(Oc2ccccc2)Oc2ccccc2)cc1`, the Potency is reported as “inactive”.
With `ClC1=C(Cl)[C@]2(Cl)[C@H]3[C@H]([C@H]4C=C[C@H]3C4)[C@@]1(Cl)C2(Cl)Cl` the Potency was “inactive”.
For `CC(=O)c1cc(C(C)(C)C)cc2c1CCC2(C)C`, the Potency was “inactive”.
With `N#C/C=C/C#N` the Potency was “inactive”.
`CC(=O)C(Cl)(Cl)Cl` was tested, and the Potency was 1.88 µM [inconclusive] (active).
`CCCCCCCCCBr` was tested, and the Potency was “inactive”.
For `Cc1c(Cl)c(=O)oc2cc(OP(=O)(OCCCl)OCCCl)ccc12`, the Potency was “inactive”.
With `COP(=O)(OC)SCn1c(=O)oc2cc(Cl)cnc21` the Potency was “inactive”.
For `ClC1=C(Cl)C2(Cl)C3C(Cl)C=CC3C1(Cl)C2(Cl)Cl` (stereo not given), the Potency was “inactive”.
In the case of `O=C(NC(=O)c1c(F)cccc1F)Nc1cc(Cl)c(OC(F)(F)C(F)F)c(Cl)c1`, the Potency is reported as “inactive”.
With `CCCN(CC)CC1COC2(CCC(C(C)(C)C)CC2)O1` (stereo not given) the Potency was “inactive”.
For `C[C@H]1CC[C@@H]2[C@@H](C)[C@H]3[C@H](C[C@H]4[C@@H]5CC=C6CC(O[C@@H]7O[C@H](CO)[C@H](O)[C@H](O[C@@H]8O[C@H](CO)[C@@H](O)[C@H](O)[C@H]8O)[C@H]7O[C@H]7O[C@@H](C)[C@H](O)[C@@H](O)[C@H]7O)CC[C@]6(C)[C@H]5CC[C@]34C)N2C1` (stereo not given in full), the Potency was “inactive”.
With `CCOC(=O)C1(c2ccccc2)CCN(CCC(C#N)(c2ccccc2)c2ccccc2)CC1` the Potency was 6.01 µM [inconclusive] (active).
With `CCCCCCCCCCCCBr` the Potency was “inactive”.
`CCC[CH2][Sn]([CH2]CCC)([CH2]CCC)[O]C(=O)c1ccccc1` was tested, and the Potency was 9.77 µM [cytotoxic] (active).
`O=C1c2ccccc2C(=O)C1C(=O)C(c1ccccc1)c1ccc(Cl)cc1` (stereo not given) was tested, and the Potency was 5.49 µM [inconclusive] (active).
`N#CCCSCCC#N` was tested, and the Potency was “inactive”.
In the case of `NNC(=O)c1ccccc1`, the Potency is reported as “inactive”.
In the case of `CCCCCCCCCCCCCN1CC(C)OC(C)C1` (stereo not given), the Potency is reported as “inactive”.
`O=C(O)c1cc[c]([Hg][Cl])cc1` was tested, and the Potency was “inactive”.
`COC12CC[C@@]3(C[C@@H]1C(C)(O)C(C)(C)C)[C@H]1Cc4ccc(O)c5c4[C@@]3(CCN1CC1CC1)[C@H]2O5` (stereo not given in full) was tested, and the Potency was 13.7 µM [inconclusive] (active).
In the case of `CCCCCCCCCCCCCCCCCCn1cc[n+](C)c1`, the Potency is reported as 9.72 µM [inconclusive] (active).
`CC(=O)Nc1ccc2c(c1)Cc1ccccc1-2` was tested, and the Potency was “inactive”.
In the case of `CCCN(CCC)CCc1c[nH]c2ccccc12`, the Potency is reported as “inactive”.
For `Oc1c(Cl)c(Cl)cc(Cl)c1Cl`, the Potency was 15.1 µM [inconclusive] (active).
`O=C(CCCN1CCC2(CC1)C(=O)NCN2c1ccccc1)c1ccc(F)cc1` was tested, and the Potency was 8.49 µM [inconclusive] (active).
For `O=C(Nc1ccc2[nH]ccc2c1)c1cc2cc(F)ccc2n1Cc1cccc(F)c1`, the Potency was “inactive”.
In the case of `O=C(O)COc1nc(Cl)c(Cl)cc1Cl`, the Potency is reported as “inactive”.
With `CC(C)CCCCCOC(=O)c1ccccc1C(=O)OCCCCCC(C)C` the Potency was “inactive”.
With `COc1ccc(OC)c(CC(C)N)c1` (stereo not given) the Potency was “inactive”.
In the case of `CC(C)N1C(=O)N(c2ccccc2)CSC1=NC(C)(C)C`, the Potency is reported as 49 µM [inconclusive] (active).
For `CC(C)CC(C)N` (stereo not given), the Potency was “inactive”.
`C1CCC2CCCCC2C1` (stereo not given) was tested, and the Potency was “inactive”.
With `CC(C)(C)c1ccc(CSc2cnn(C(C)(C)C)c(=O)c2Cl)cc1` the Potency was 0.0055 µM [inconclusive] (active).
`COc1cc(C=O)cc2c1[C@H](COC(N)=O)[C@]1(OC(C)=O)ON2C[C@H]2[C@@H]1N2C(C)=O` was tested, and the Potency was 5.49 µM [inconclusive] (active).
`ClC1=C(Cl)[C@]2(Cl)[C@@H]3[C@@H]4C[C@@H]([C@H]5O[C@@H]45)[C@@H]3[C@@]1(Cl)C2(Cl)Cl` was tested, and the Potency was “inactive”.
In the case of `CC(C)OC(=S)S`, the Potency is reported as “inactive”.
In the case of `C=CCC1=C(C)C(OC(=O)C2C(C=C(C)C)C2(C)C)CC1=O` (stereo not given), the Potency is reported as 58.3 µM [fluorescent] (active).
`CC(C)OS(C)(=O)=O` was tested, and the Potency was “inactive”.
